Screening results as filed in PubChem.
BRCA1 expr up: qHTS Assay to Identify Small Molecule Activators of BRCA1 Expression; MCF7-BRCA1-FFLuc reporter, luminescence, 48 h; response scale: scaled: vehicle 0%, 10 µM genistein 100%; Potency, µM (titrated, usually from 46.1 µM), for the others: top-dose activation, usual class: activators; hit rate 1.1% among 380,000; AID 624202, 2012; further: nearly all actives have a fitted effect of over 80% in size
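First, MCF7-BRCA1-FFLuc cells (2000/well) attach for 2 h; next, compounds are pin-added and incubated 48 h at 37 °C; finally, luciferase reagent is added and luminescence read after 15 min.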
HEK293 tox: qHTS of GLP-1 Receptor Inverse Agonists: Cytotox Screen. hit rate 0.13% among 410,000. HEK293 cAMP-luciferase reporter cells, luminescence, 24 h. Potency, µM (highest dose often 38.3 µM), for the others: top-dose activity change, negative = inhibition, most hits filed as inhibitors. AID 624418, 2012;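 further: loss of luciferase light is scored as toxicity; on the % scale 0 is the no-effect control and ±100 the full control effect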
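Cells in DMEM/10% Nu serum/1% pen-strep, 1536-well format. Pre-incubated 12 h, dosed with 23 nL compound, incubated a further 24 h. Luciferase detection, 12 min at room temp, luminescence.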
GLP1R inv ag: qHTS of GLP-1 Receptor Inverse Agonists (Inhibition Mode); Glucagon-like peptide 1 receptor (Homo sapiens), P43220; HEK293 GLP-1R CRE-luciferase, luminescence, 24 h; GLP-1R form is constitutively active; hit rate 1.6% among 410,000; AID 624417, 2012; Potency, µM (highest dose often 38.3 µM), inactives show at the highest dose activity change, negative = inhibition, actives largely listed as inhibitors; further: on the % scale 0 is the no-effect control and ±100 the full control effect; nearly all actives have a fitted effect of over 55% in size
Target sequence (P43220 whole entry, looked up): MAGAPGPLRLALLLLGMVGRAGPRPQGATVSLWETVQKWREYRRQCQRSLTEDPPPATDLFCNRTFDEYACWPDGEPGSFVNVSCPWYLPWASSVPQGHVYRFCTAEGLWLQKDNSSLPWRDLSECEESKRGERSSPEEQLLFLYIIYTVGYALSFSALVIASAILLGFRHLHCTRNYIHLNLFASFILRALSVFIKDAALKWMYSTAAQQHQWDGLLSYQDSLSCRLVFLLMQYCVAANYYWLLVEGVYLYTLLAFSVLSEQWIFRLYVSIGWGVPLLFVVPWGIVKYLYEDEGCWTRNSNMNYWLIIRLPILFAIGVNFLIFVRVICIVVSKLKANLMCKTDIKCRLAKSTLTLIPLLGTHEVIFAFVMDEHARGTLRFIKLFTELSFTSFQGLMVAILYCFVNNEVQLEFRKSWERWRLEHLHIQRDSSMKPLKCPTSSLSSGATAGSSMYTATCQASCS
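Inverse agonists were sought by their lowering of basal cAMP reporter luciferase output in HEK293 cells stably carrying constitutively active human GLP-1R, after 24 h compound treatment.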
GLP-1R agonist: qHTS of GLP-1 Receptor Agonists; HEK293 GLP-1R CRE-luciferase, luminescence, 4-6 h; cells express a hypersensitive GLP-1R form; Potency, µM (doses to about 45.6 µM), for inactives: at the top dose activation, usual class: activators; hit rate 0.007% among 380,000; further: % of control where 0% means no effect
Starred values were filed as active, the others as inactive; u = inconclusive; x = no result given; [ ] = dose if it differs, or a comment. Hits are enriched below; roughly 2.6% of the tested compounds scored in any of these assays. The call rests on the fitted dose curve; in most records, active means well fitted curve in the direction sought with a large enough effect; inconclusive means small, poorly fitted or top-dose-only effect, or another doubt; inactive means no such curve, though single readings can be large; an effect the other way counts as inactive or inconclusive. Potency means the concentration at half of the fitted maximal effect.

SMILES	BRCA1 expr up	HEK293 tox	GLP1R inv ag	GLP-1R agonist
COc1cccc2c1[C@@H]1CN(CCCCn3c(=O)[nH]c4c(sc5ncc(-c6ccccc6)nc54)c3=O)C[C@@H]1CO2	-38%	-22%	10µM*	-3%
Cc1c(-c2ccc(Cl)cc2)c(=O)oc2c(CN3CCN(CCO)CC3)c(O)ccc12	x	476%	u	x
CC(C)(C)NC(=O)C1C(c2ccccc2)=Nc2ccccc2N1C(=O)c1ccc(C(F)(F)F)cc1 (stereo not drawn)	x	-1%	12%	x
CCN1CCN(Cc2c(O)ccc3oc(C)c(C(=O)Nc4ccc(OC)cc4)c23)CC1	x	0%	-4%	x
CC(C)Cn1c(CN2CCN(C)C(CCO)C2)nc2ccccc21 (stereo not drawn)	-2%	-4%	-5%	0%
Cc1ccc(C(NC(=O)C2CCCCC2)c2c(O)ccc3ccccc23)cc1 (stereo not drawn)	-71%	u	4.5µM*	-26%
CC(C)(C)OC(=O)N1CCC(c2c(C(=O)Nc3ccc4c(c3)OCCO4)cnn2-c2ccc(F)cc2F)CC1	x	-10%	u	x
Cc1cc([N+](=O)[O-])ccc1NC(=O)c1csc(C)c1C	5µM*	-25%	15%	9%
CN(C)c1cccc(C(=O)NC2CCCCCC2)c1	10µM*	-5%	u	7%
Cc1cccc(OCC(=O)Nc2cc(-c3nc4cc(Cl)ccc4o3)ccc2C)c1	6%	x	x	x
CCOC(=O)c1ccc(N2C(=O)c3[nH]nc(-c4ccc(C)cc4)c3C2c2ccc(O)c(OCC)c2)cc1 (stereo not drawn)	-73%	-11%	u	-5%
COc1ccc(-c2[nH]c3ccccc3c2SCCN)cc1	-1%	u	2µM*	-1%
CC1(C)S[C@@H]2[C@H](NC(=O)[C@H](N)c3ccccc3)C(=O)N2[C@@H]1C(=O)OCOC(=O)[C@@H]1N2C(=O)C[C@@H]2S(O)(O)C1(C)C	x	x	x	0%
CCn1nc(C)c2c(-c3ccccc3)cc(=O)n(C(C)C(=O)Nc3cc(C)ccc3C)c21 (stereo not drawn)	x	26%	12%	x
COc1ccc(C)cc1NC(=O)c1cn(C)c(=O)c2cc(OC)c(OC)cc12	-6%	4%	8%	0%
Cc1csc(NC(=O)C2(C)CCN2C(=O)C(C)C)c1C#N (stereo not drawn)	7%	-8%	34%	13%
Cc1cc(/C=C2\SC(=S)NC2=O)c(C)n1-c1cccc(O)c1	2.8µM*	-12%	22%	-1%
CCN1/C(=C/c2ccc3cc(C)ccc3[n+]2CC)Sc2ccccc21	-67%	-20%	u	-6%
Cc1ccc(C2(c3noc(CN4CCC(c5ccncc5)CC4)n3)CCCC2)cc1	-12%	-19%	4µM*	u
O=S(=O)(c1ccccc1)N(Cc1nc(-c2ccccc2)no1)C1CCCCC1	-42%	5%	6.3µM*	7%
O=S1(=O)N[C@@H](Cc2ccccc2)COc2cccc(N3CCC[C@@H]3CO)c21	5%	8%	-6%	1%
O=C(Nc1nccs1)c1cncc(Br)c1	3.5µM*	2%[0.307 µM]	-6%[0.307 µM]	1%
CC1(C)Cc2nc3sc(C(=O)NCCCO)c(N)c3cc2CO1	u	-1%	5%	19%
CCc1ccc(CSc2nccn2-c2ccccc2)cc1	-14%	0%	6.3µM*	15%
CC(=O)Nc1ccc(C(=O)NCCc2ccccc2)cc1	13µM*	9%	38%	-1%
SMILES	BRCA1 expr up	HEK293 tox	GLP1R inv ag	GLP-1R agonist
CCc1cc2c(Sc3nc4ccccc4s3)ncnc2s1	-30%	-28%	3.5µM*	12%
CCC(=O)Nc1cccc(C(=O)OCC(=O)c2ccccc2Cl)c1	7.9µM*	2%	21%	2%
COC(=O)C1=C(C)NC(COC(N)=O)=C(C(=O)OC(C)C)C1c1cccc(Cl)c1Cl (stereo not drawn)	x	x	x	-5%
CN(C)c1ccc(/C=C2\C=Cc3ccccc32)cc1	3.5µM*	x	x	x
COc1ccc(CC(=O)N2CCc3ccccc32)cc1	8.9µM*	17%	-9%	3%
CCOc1ccccc1NC(=O)C1CCN(S(=O)(=O)c2c(C)noc2/C=C/c2ccc(C)cc2)CC1	-6%	0%	3%	-2%
O=C(/C=C/c1cccc([N+](=O)[O-])c1)NCCSCc1c(Cl)cccc1Cl	-2%	10%	u	7%
CCN(CC)c1ccc(NC(=O)C(NS(=O)(=O)c2cccs2)C(C)C)c(C)c1 (stereo not drawn)	x	-3%	u	x
OCc1ccc(O)c2ncccc12	-71%	u	10µM*	-23%
COc1ccc2c(CC(=O)N3CCc4ccccc43)coc2c1	3.5µM*	-1%	-25%	24%
O=C(Oc1ccc(Cl)c2cccnc12)c1cccnc1	-55%	u	3.2µM*	-3%
Cc1cccc(C(=O)OCC(=O)c2c(N)n(CC(C)C)c(=O)n(C)c2=O)c1O	-33%	-14%	10µM*	-2%
COCCN(C(=O)Cc1cccs1)C(C(=O)NCc1ccc(OC)cc1)c1ccc(C(C)C)cc1 (stereo not drawn)	-14%	-27%	u	-5%
CC1CCCC(NC(=O)c2ccc3c(c2)OCO3)C1C (stereo not drawn)	3.5µM*	1%	u	10%
O=C1c2ccccc2S(=O)(=O)N1CC1CC(c2ccccc2Cl)=NO1 (stereo not drawn)	5µM*	44%	26%	2%
CC1(c2cccc(Br)c2)NC(=O)N(CC(=O)c2ccc3c(c2)OCO3)C1=O (stereo not drawn)	6%	-7%	u	10%
COc1ccc(CCNC(=O)c2cc(S(=O)(=O)N(C)c3ccccc3)ccc2Cl)cc1	-40%	-5%	u	-4%
CCCCCCCCCCCCOC(=O)N1CCN(/[N+]([O-])=N/Oc2ccc([N+](=O)[O-])cc2[N+](C)=O)CC1	10%	x	x	x
CC(=O)N(c1ccccc1)C1CC(C)N(C(=O)c2ccccc2)c2ccccc21 (stereo not drawn)	-10%	6%	9%	-1%
Cc1nn(CCC(=O)Nc2cc(F)ccc2F)c(=O)c2nn(-c3ccccc3)c(C)c12	x	-11%	6%	x
Cc1ccc(CNc2ncnc3ccc(-c4ccc(CO)o4)cc23)o1	-53%	x	x	6%
N/C(Cc1ccc(Cl)cc1)=N\OC(=O)c1ccc2ccccc2c1	-59%	u	7.9µM*	u
Cc1ccc(C)c(N2CCN(C(=S)Nc3ccc4nc(N5CCN(C)CC5)cc(C)c4c3)CC2)c1	-40%	-14%	2.5µM*	8%
NC(=S)NN=C1c2ccccc2-c2ccccc21	2%	1.4µM*	u	17%
Cc1cc(C)nc(Nc2ccc(C(=O)O)cc2)n1	2.8µM*	10%	-5%	0%
CC(C)(C)c1ccc(S(=O)(=O)N2CCN(c3nc(-c4ccccc4)nc4ccccc34)CC2)cc1	0%	x	x	x
O=C(c1ccc(Cl)cc1)N1CCc2ccccc21	85%	4%	u	24%
